# Measurements published in PubChem BioAssay (NCATS).
# A number with no mark means an inactive call. Results filed as inconclusive are left out. Entries that show only a call come without a potency. Activity calls are given as the source filed them. Unless noted, calls come from the whole dose curve; as a rule, active = well fitted curve in the direction sought with a large enough effect; inconclusive = small, poorly fitted or top-dose-only effect, or another doubt; inactive = no such curve, though single readings can be large; an effect the other way counts as inactive or inconclusive.
# Experiments:
# [1] = Cell Viability - HepG2 (AID 433; calls by dose curve;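 note: potency is the fitted concentration of half-maximal effect; potency for ATP loss meaning cytotoxicity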); details: qHTS
# Outline: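 HepG2 hepatocellular carcinoma cells (1500/well) were treated with compounds for 40 h at 37 °C in complete medium; intracellular ATP was read by CellTiter-Glo luminescence. Data were normalized to DMSO and 100 uM tamoxifen, and AC50 came from Hill fits.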
# [2] = Cell Viability - HUV-EC-C (AID 542); details: HUV-EC-C endothelial cell viability, qHTS; series mostly up to 92.2 µM; note: nearly all actives have a fitted effect of over 35% in size
# Outline: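 HUV-EC-C human vascular endothelial cells, 1000/well, exposed to compound for 40 hr at 37 °C in complete medium. Intracellular ATP was read by CellTiter-Glo luminescence. AC50 came from Hill-equation fits of concentration-response data.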
# [3] = Cellular Toxicity (caspase-3) HUV-EC-C (AID 656); details: HUV-EC-C cells, caspase-3 activation (apoptosis), vehicle = 0, 100 µM tamoxifen = 100%; series mostly up to 92.2 µM
# Outline: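 HUV-EC-C endothelial cells, 1000/well, were pre-incubated 5 hr at 37°C, then exposed to compounds for 16 hr at 37°C. Caspase-Glo 3/7 luminescence was read after 20 min at room temperature. AC50 came from Hill fits, normalized to DMSO and 100 uM tamoxifen.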
# [4] = Cellular Toxicity (caspase-3) H-4-II-E (AID 663); details: H-4-II-E rat hepatoma; Potency: caspase-3 activation; series mostly up to 92.2 µM;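 note: cells exposed to compound for 16 hr before readout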
# Outline: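 Apoptosis induction is scored as increased luminescence from caspase 3/7 substrate cleavage in rat hepatoma H-4-II-E cells exposed to compound for 16 hr. Activity is scaled between DMSO and 100 uM tamoxifen.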
# [5] = Cellular Toxicity (caspase-3) Renal Proximal Tubule (AID 667); details: renal proximal tubule cells; series mostly up to 91.7 µM;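 note: cells exposed to compound for 16 hours at 37 °C before detection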
# Outline: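 Primary rat proximal tubule cells, 1000/well, 5 h plating at 37 °C, then compound 16 h at 37 °C. Caspase-Glo 3/7 reagent, 1 h RT, luminescence. Normalized to DMSO (basal) and 10 uM staurosporine (100%); Hill-fit AC50.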
# [6] = Cell Viability - LYMP2-001 (AID 921); details: LYMP2-001 lymphoblastoid cell viability; series mostly up to 92.2 µM; note: nearly all actives have a fitted effect of over 70% in size
# Outline: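 Human lymphoblastoid cells (Coriell), 2500 per well, were preincubated 5 hr at 37 C, then exposed to compounds in complete medium for 24 hr at 37 C. Cellular ATP was read by CellTiter-Glo luminescence; AC50 from Hill fits of concentration-response data.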
# [7] = MultiTox-Fluor Cytotoxicity Assay - LYMP1-002 - Live Cells (AID 955); details: LYMP1-002 lymphoblastoid live-cell protease fluorescence viability; series mostly up to 46.1 µM
# Outline: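 Human lymphoblastoid LYMP1-002 cells, 2500/well, treated 16 h at 37 C in complete medium. Live-cell protease activity via GF-AFC fluorescence (Ex/Em 405/510) after 60 min reagent incubation; AC50 from Hill fits.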
# [8] = Cell Viability - LYMP1-003 - Assay at 40 hr (AID 964); details: LYMP1-003 lymphoblastoid viability; series mostly up to 92.2 µM; note: nearly all actives have a fitted effect of over 60% in size
# Outline: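 LYMP1-003 human lymphoblastoid cells, 2500/well, preincubated 5 h at 37 C, then treated with compound for 40 h at 37 C. Intracellular ATP read by CellTiter-Glo luminescence after 30 min at room temperature; AC50 from Hill-equation fits.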
# [9] = Cell Viability - LYMP2-003 (AID 965); details: LYMP2-003 lymphoblastoid cell viability; series mostly up to 92.2 µM;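 note: cells exposed to compounds for 24 h before reading; nearly all actives have a fitted effect of over 50% in size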
# Outline: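 Human lymphoblastoid cells (2500/well) were pre-incubated 5 hr at 37 C, then exposed to compounds over a concentration range for 24 hr at 37 C. Intracellular ATP was read by CellTiter-Glo luminescence; AC50 came from Hill-equation fits.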
# [10] = Cell Viability - LYMP2-015 (AID 971); details: LYMP2-015 lymphoblastoid cell viability; series mostly up to 92.2 µM; note: nearly all actives have a fitted effect of over 55% in size
# Outline: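 LYMP2-015 human lymphoblastoid cells (2500/well) in complete medium, compound-treated 24 h at 37 C; viability read as cellular ATP by CellTiter-Glo luminescence after 30 min at room temperature. AC50 from Hill-equation fits of qHTS concentration-response data.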
# [11] = Cell Viability - LYMP2-023 (AID 975); details: LYMP2-023 lymphoblastoid cell viability; series mostly up to 92.2 µM;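 note: cellular ATP measured by luciferase luminescence as viability proxy; nearly all actives have a fitted effect of over 55% in size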
# Outline: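 LYMP2-023 human lymphoblastoid cells, 2500/well, preincubated 5 hr at 37 C, then compound-treated 24 hr at 37 C in complete medium. CellTiter-Glo luminescence (ATP) after 30 min at room temperature; AC50 from Hill-equation fits; tetraoctylammonium bromide positive control.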
# [12] = Cell Viability - LYMP2-006 (AID 978); details: LYMP2-006 lymphoblastoid cell viability, qHTS; series mostly up to 92.2 µM; note: nearly all actives have a fitted effect of over 60% in size
# Outline: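 Human lymphoblastoid cells, 2500 per well, were preincubated 5 hr at 37 C, then exposed to compounds for 24 hr at 37 C in complete medium. Viability was read as intracellular ATP by CellTiter-Glo luminescence; AC50 from Hill-equation fits of qHTS concentration-response data.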
# [13] = Cell Viability - LYMP2-026 (AID 989); details: LYMP2-026 lymphoblastoid cell viability, qHTS; series mostly up to 92.2 µM; note: nearly all actives have a fitted effect of over 50% in size
# Outline: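 Human lymphoblastoid LYMP2-026 cells, 2500/well, exposed to compound 24 h at 37 C in complete medium. Viability as intracellular ATP by CellTiter-Glo luminescence; AC50 from Hill fits of qHTS concentration-response.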
# [14] = qHTS assay for small molecule disruptors of the mitochondrial membrane potential - 5 hr assay (AID 651755; calls by dose curve; note: nearly all actives have a fitted effect of over 40% in size; note: potency is the fitted concentration of half-maximal effect); details: JC-1-type ratio dye; series mostly up to 92.2 µM
# Outline: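 HepG2, 2,000 cells/well, overnight attach; cpd or DMSO 5 hr, 37C/5% CO2; Mito-MPS 30 min 37C; fluor 490/535 + 540/590 nm.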
# [15] = target: Nuclear receptor subfamily 1 group I member 2 (Rattus norvegicus) (UniProt Q9R1A7); test: qHTS assay for small molecule activators of the rat pregnane X receptor (rPXR) signaling pathway (AID 651751; call rule not given here); details: rPXR reporter cells, luciferase (One-Glo), 24 h
# Chain of Nuclear receptor subfamily 1 group I member 2 (Rattus norvegicus) (Q9R1A7 whole entry, looked up): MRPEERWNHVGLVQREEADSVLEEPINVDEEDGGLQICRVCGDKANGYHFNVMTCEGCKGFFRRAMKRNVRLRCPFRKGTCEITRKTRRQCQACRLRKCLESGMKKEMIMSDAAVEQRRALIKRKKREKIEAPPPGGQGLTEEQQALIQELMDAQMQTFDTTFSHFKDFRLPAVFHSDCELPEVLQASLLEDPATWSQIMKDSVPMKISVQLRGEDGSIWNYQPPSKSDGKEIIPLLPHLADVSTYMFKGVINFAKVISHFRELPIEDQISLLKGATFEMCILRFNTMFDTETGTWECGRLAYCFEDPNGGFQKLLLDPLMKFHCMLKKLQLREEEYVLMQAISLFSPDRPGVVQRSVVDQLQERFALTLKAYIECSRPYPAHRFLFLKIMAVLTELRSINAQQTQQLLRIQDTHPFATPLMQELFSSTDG
# [16] = qHTS assay for small molecule activators of the human pregnane X receptor (PXR) signaling pathway (AID 720659; call rule not given here); details: DPX-2 HepG2 CYP3A4-luciferase, 24 h; series mostly up to 92.3 µM
# [17] = Cellular Toxicity (caspase-3) NIH 3T3 (AID 666); details: NIH 3T3 caspase-3 activation, apoptosis/toxicity; series mostly up to 92.2 µM;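 note: caspase signal read after 16 h compound exposure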
# Outline: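 Mouse NIH 3T3 fibroblasts (1000/well) treated 16 h at 37 C; caspase-3/7 activity measured by Caspase-Glo 3/7 luminescence after 20 min. Normalized to DMSO and 100 uM tamoxifen; AC50 from Hill fits.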
# [18] = Cell Viability - LYMP2-012 (AID 982); details: LYMP2-012 lymphoblastoid cell viability qHTS; series mostly up to 92.2 µM;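 note: cellular ATP by luciferase luminescence where a drop means cytotoxicity; cells exposed to compound for one day before reading; nearly all actives have a fitted effect of over 55% in size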
# [19] = target: Vitamin D3 receptor (Homo sapiens) (UniProt P11473); test: qHTS assay for small molecule agonists of vitamin D receptor signaling (AID 588543; calls by dose curve); details: HEK293T VDR-UAS-bla, beta-lactamase ratio, 16 h; series mostly up to 76.8 µM
# Chain of Vitamin D3 receptor (Homo sapiens) (P11473 whole entry, looked up): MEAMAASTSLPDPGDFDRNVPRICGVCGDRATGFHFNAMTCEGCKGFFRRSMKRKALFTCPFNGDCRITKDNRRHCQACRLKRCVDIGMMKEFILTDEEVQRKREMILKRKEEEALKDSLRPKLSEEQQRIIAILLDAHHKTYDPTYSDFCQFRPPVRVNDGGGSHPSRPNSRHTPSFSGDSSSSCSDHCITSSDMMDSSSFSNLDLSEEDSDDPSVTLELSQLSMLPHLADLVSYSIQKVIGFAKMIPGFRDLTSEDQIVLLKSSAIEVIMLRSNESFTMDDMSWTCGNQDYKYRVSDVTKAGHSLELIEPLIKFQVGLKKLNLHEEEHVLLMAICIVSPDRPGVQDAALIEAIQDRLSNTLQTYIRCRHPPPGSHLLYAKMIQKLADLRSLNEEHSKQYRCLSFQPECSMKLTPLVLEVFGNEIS
# Outline: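 GeneBLAzer VDR-UAS-bla HEK293T cells in 2% charcoal-stripped FBS medium were dosed with compound titrations for 16 h at 37 °C; CCF4 β-lactamase readout (405 nm ex, 460/530 nm em). EC50 and efficacy from Hill fits, normalized to 50 nM calcitriol (100%) and DMSO (0%).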
# [20] = MultiTox-Fluor Cytotoxicity Assay - LYMP1-001 - Dead Cells (AID 946); details: LYMP1-001 lymphoblastoid cells, dead-cell protease fluorescence; series mostly up to 92.2 µM
# Outline: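 Seed 2500 LYMP1-001 cells/well, incubate 5 hr at 37 C; add compound, 16 hr at 37 C; add MultiTox-Fluor reagent, 60 min RT; read dead-cell fluorescence Ex/Em=485/520. Normalize to DMSO and 15 uM tetraoctylammonium bromide.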
SMILES,Potency [1],Potency [2],outcome [3],Potency [4],outcome [5],Potency [6],outcome [7],Potency [8],Potency [9],Potency [10],Potency [11],Potency [12],Potency [13],Potency [14],max response [15] [%],outcome [16],Potency [17],Potency [18],outcome [19],outcome [20]
O=[N+]([O-])c1cccc2c([N+](=O)[O-])cccc12,> 92 µM,inactive,inactive,inactive,inactive,inactive,inactive,inactive,inactive,inactive,inactive,inactive,inactive,inactive,-2.66,inactive,,,,
Clc1cccc(Cl)c1,> 92 µM,inactive,inactive,inactive,,inactive,inactive,inactive,inactive,inactive,inactive,,inactive,inactive,1.78,inactive,inactive,inactive,inactive,
Brc1ccc(Oc2ccc(Br)cc2Br)c(Br)c1,,,inactive,inactive,inactive,inactive,,inactive,inactive,inactive,inactive,,inactive,inactive,,,inactive,inactive,inactive,
Nc1c(Br)cc([N+](=O)[O-])cc1[N+](=O)[O-],> 92 µM,inactive,inactive,inactive,,inactive,inactive,inactive,inactive,,inactive,inactive,,26.6 µM (active),14.9,inactive,inactive,,inactive,inactive
CN(C)c1ccc(N=Nc2ccccc2)cc1,> 92 µM,,inactive,inactive,,inactive,inactive,inactive,inactive,,,inactive,inactive,,,,,inactive,inactive,inactive
Oc1cc(Cl)c(Cl)c(Cl)c1,59.9 µM (active),,inactive,inactive,inactive,inactive,inactive,inactive,,inactive,,,,37.6 µM (active),-2.97,inactive,inactive,,inactive,inactive
Nc1cc(Cl)ccc1O,> 92 µM,,inactive,,inactive,inactive,inactive,,inactive,,inactive,inactive,inactive,33.5 µM (active),,,inactive,inactive,inactive,
c1ccc(OCC2CO2)cc1 (configuration not stated),> 92 µM,inactive,inactive,inactive,inactive,inactive,inactive,inactive,inactive,,,inactive,inactive,inactive,-1.75,inactive,inactive,inactive,inactive,inactive
C=C(C)CCl,> 92 µM,,inactive,inactive,,inactive,inactive,inactive,inactive,inactive,,inactive,inactive,inactive,-1.42,inactive,,inactive,inactive,
CCCCOC(C)=O,> 92 µM,inactive,inactive,inactive,inactive,inactive,inactive,inactive,inactive,inactive,inactive,inactive,inactive,inactive,,,inactive,inactive,,inactive
O=[N+]([O-])c1ccc(O)c([N+](=O)[O-])c1,> 92 µM,inactive,inactive,inactive,inactive,inactive,,inactive,inactive,inactive,,inactive,inactive,37.6 µM (active),,inactive,inactive,inactive,,inactive
S=c1[nH]c2ccccc2[nH]1,> 92 µM,inactive,,inactive,inactive,inactive,inactive,inactive,inactive,,,inactive,,inactive,-7.5,inactive,inactive,inactive,,inactive
